Reference: PubChem BioAssay (NCI)
The panel holds about 83,000 compounds, 20% with a hit somewhere; the sample as a whole holds those more often.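 Single-dose data. Exposure time 48 hours. Values below 10 considered active.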 Active and inactive are the calls of the source.

Assays:
Experiment in all cases: NCI-60 one-dose screen, 48 h (100 = growth as untreated, 0 = no growth, -100 = all killed)
Settings in all cases: 10 µM unless noted
NCI-H23 lung = system: NCI-H23 lung
NCI-H226 lung = system: NCI-H226 lung
NCI-H322M lung = system: NCI-H322M lung
HOP-62 NSCLC = system: HOP-62 NSCLC
NCI-H460 lung = system: NCI-H460 lung
HOP-92 NSCLC = system: HOP-92 NSCLC
NCI-H522 lung = system: NCI-H522 lung
A549/ATCC NSCLC = system: A549/ATCC NSCLC
786-0 renal = system: 786-0 renal
COLO 205 colon = system: COLO 205 colon

Measured: growth

CCn1cc(CNc2ccc(C(=O)Nc3cc4cc(OC)c(OC)cc4c(C)n3)cc2)c(C)n1
inactive: NCI-H226 lung 20.5% | NCI-H322M lung 85.1% | HOP-62 NSCLC 12.8% | NCI-H460 lung 58.1% | HOP-92 NSCLC 78.6% | A549/ATCC NSCLC 29.5% | 786-0 renal 70.9% | COLO 205 colon 28.9%
active: NCI-H23 lung 9.61% | NCI-H522 lung -10.1%

CCCCn1sc(=O)n(Cc2ccc(CNC(=O)OCc3ccc4c(Br)cc(Br)c(O)c4n3)cc2)c1=O
active: NCI-H460 lung 4.44% | NCI-H522 lung -7.12%
inactive: NCI-H23 lung 36.1% | NCI-H226 lung 31.6% | NCI-H322M lung 46% | HOP-62 NSCLC 27.1% | HOP-92 NSCLC 37.8% | A549/ATCC NSCLC 18.9% | 786-0 renal 92.2% | COLO 205 colon 114%

CCCCCCCCCCCCCCCCCCOc1ccccc1CC(=O)NCC[N+]1(C)CCOCC1
inactive: NCI-H23 lung 67.8% | NCI-H226 lung 69.2% | NCI-H322M lung 65.2% | HOP-62 NSCLC 53% | NCI-H460 lung 45.7% | NCI-H522 lung 30.8% | A549/ATCC NSCLC 55.6% | COLO 205 colon 37.6%
active: HOP-92 NSCLC -2.9% | 786-0 renal 2.4%

C#CC#CC#CC#CC#CC#CC#CC#CC[C@H]1OC[C@@H](COC(=O)O[C@@H](C(=O)O[C@H]2C[C@@]3(O)[C@@H](OC(=O)c4ccccc4)[C@@H]4[C@]5(OC(C)=O)CO[C@@H]5C[C@H](O)[C@@]4(C)C(=O)[C@H](OC(C)=O)C(=C2C)C3(C)C)[C@@H](NC(=O)c2ccccc2)c2ccccc2)O1
inactive: NCI-H23 lung 48% | NCI-H226 lung 56.2% | NCI-H322M lung 54.6% | HOP-62 NSCLC 74.4% | NCI-H460 lung 19.2% | HOP-92 NSCLC 79.3% | NCI-H522 lung 71.4% | A549/ATCC NSCLC 52.4% | 786-0 renal 83.3% | COLO 205 colon 29.4%

CC1=CCC[C@@H]2C1(C)CC[C@H](C)[C@@]2(C)CC1=CC(=O)C(SC(C)(C)C)=CC1=O (stereo not given in full)
inactive: NCI-H23 lung 81.2% | NCI-H226 lung 84.7% | NCI-H322M lung 87.6% | HOP-62 NSCLC 97.8% | NCI-H460 lung 83.5% | HOP-92 NSCLC 75.2% | NCI-H522 lung 62.9% | A549/ATCC NSCLC 73.3% | 786-0 renal 82.4% | COLO 205 colon 100%

CCCCCCC(=O)Nc1ncc(Cc2ccc(C)cc2)s1
inactive: NCI-H23 lung 59.3% | NCI-H226 lung 64.1% | NCI-H322M lung 58.4% | HOP-62 NSCLC 40.3% | NCI-H460 lung 23.4% | HOP-92 NSCLC 60.4% | NCI-H522 lung 22.2% | A549/ATCC NSCLC 47.5% | 786-0 renal 46% | COLO 205 colon 16.5%

COc1cc(C(=O)/C=C/c2c(-c3cccs3)nc3ccccn23)cc(OC)c1OC
active: NCI-H322M lung -2.37% | NCI-H460 lung -48.1% | HOP-92 NSCLC -1.12% | NCI-H522 lung 1.24% | 786-0 renal 0.465% | COLO 205 colon 2.79%
inactive: NCI-H23 lung 14.1% | NCI-H226 lung 24.8% | HOP-62 NSCLC 16.3% | A549/ATCC NSCLC 13.7%

Cc1ccccc1CNc1c2ccccc2nc2ccccc12
active: NCI-H460 lung 6.94% | HOP-92 NSCLC -1.03% | COLO 205 colon -18.5%
inactive: NCI-H23 lung 23.4% | NCI-H226 lung 31.5% | NCI-H322M lung 29% | HOP-62 NSCLC 28.1% | NCI-H522 lung 50% | A549/ATCC NSCLC 19.7% | 786-0 renal 24.3%

Nc1ncnc2c1c(-c1ccc(Oc3ccccc3)cc1)nn2CC1SSCC1O (stereo not given)
active: HOP-92 NSCLC 6.06%
inactive: NCI-H23 lung 49% | NCI-H226 lung 23.4% | NCI-H322M lung 34.8% | HOP-62 NSCLC 56.9% | NCI-H460 lung 28% | NCI-H522 lung 37.8% | A549/ATCC NSCLC 42.3% | 786-0 renal 63.8% | COLO 205 colon 35.2%

COC(=O)C1=Nc2ccc(F)cc2/C1=C\c1sc(Nc2ccc(O)cc2)nc1O
inactive: NCI-H23 lung 73.4% | NCI-H226 lung 78.2% | NCI-H322M lung 96.7% | HOP-62 NSCLC 64.3% | NCI-H460 lung 102% | HOP-92 NSCLC 42.7% | NCI-H522 lung 47.4% | A549/ATCC NSCLC 99% | 786-0 renal 66.1% | COLO 205 colon 101%

Cc1c2cc[nH]c(=O)c2c(C)c2c1[nH]c1ccc(OC(=O)c3ccccc3)cc12
inactive: NCI-H23 lung 24.4% | NCI-H226 lung 38.5% | NCI-H322M lung 40.8% | HOP-62 NSCLC 18.7% | HOP-92 NSCLC 40.9% | NCI-H522 lung 26.9% | 786-0 renal 44.9% | COLO 205 colon 30.4%
active: NCI-H460 lung 1.23% | A549/ATCC NSCLC 6.49%

NC(=S)N/N=C/c1cn(-c2ccccc2)nc1-c1cc2ccccc2oc1=O
inactive: NCI-H23 lung 78.2% | NCI-H226 lung 81.3% | NCI-H322M lung 89.2% | HOP-62 NSCLC 72.3% | NCI-H460 lung 21% | HOP-92 NSCLC 79.7% | NCI-H522 lung 36.5% | A549/ATCC NSCLC 46.4% | 786-0 renal 62.4% | COLO 205 colon 46.4%

COc1ccc2[nH]cc(-c3nc(-c4cn(C)c5ccncc45)cs3)c2c1
active: NCI-H460 lung -51% | A549/ATCC NSCLC 6.03%
inactive: NCI-H23 lung 93.9% | NCI-H226 lung 106% | NCI-H322M lung 90.9% | HOP-62 NSCLC 95.4% | HOP-92 NSCLC 98.2% | NCI-H522 lung 65.4% | 786-0 renal 79% | COLO 205 colon 96.2%

COc1cc2c(cc1O)[C@@]1(C)[C@H](c3ccccc3Br)OC(=O)N1CC2
inactive: NCI-H23 lung 94.3% | NCI-H226 lung 83.9% | NCI-H322M lung 116% | HOP-62 NSCLC 97.3% | NCI-H460 lung 96.5% | HOP-92 NSCLC 82.8% | NCI-H522 lung 75.5% | A549/ATCC NSCLC 79.6% | 786-0 renal 104% | COLO 205 colon 117%

COc1cc(/C=C2\C(=O)N(c3c(Cl)cccc3Cl)c3ccccc32)cc(OC)c1OCCCCCCn1c2ccccc2c(=O)c2ccccc21
inactive: NCI-H23 lung 103% | NCI-H226 lung 95.4% | NCI-H322M lung 95.7% | HOP-62 NSCLC 95.4% | NCI-H460 lung 110% | HOP-92 NSCLC 95.9% | NCI-H522 lung 87.3% | A549/ATCC NSCLC 109% | 786-0 renal 95.5% | COLO 205 colon 107%

CCOC(=O)/C=C/c1c(C)[nH]c(=O)[nH]c1=O
inactive: NCI-H23 lung 81.2% | NCI-H226 lung 98.6% | NCI-H322M lung 136% | HOP-62 NSCLC 93.7% | NCI-H460 lung 51.7% | HOP-92 NSCLC 114% | NCI-H522 lung 59.6% | A549/ATCC NSCLC 97.2% | 786-0 renal 114% | COLO 205 colon 92.6%

COC(=O)c1ccc2c(c1)c1c(C)c3ccncc3c(C)c1n2C
active: NCI-H460 lung 8.82% | NCI-H522 lung 6.4% | A549/ATCC NSCLC 7.22% | COLO 205 colon 2.15%
inactive: NCI-H23 lung 24.1% | NCI-H226 lung 25% | NCI-H322M lung 33.6% | HOP-62 NSCLC 24% | HOP-92 NSCLC 18.7% | 786-0 renal 28.5%

COc1cc(C#Cc2ccc(=O)oc2C#Cc2ccccc2)cc(OC)c1OC
inactive: NCI-H23 lung 64.8% | NCI-H226 lung 76.6% | NCI-H322M lung 103% | HOP-62 NSCLC 102% | NCI-H460 lung 84.7% | HOP-92 NSCLC 112% | NCI-H522 lung 18.2% | A549/ATCC NSCLC 95.7% | 786-0 renal 83% | COLO 205 colon 23.6%

Cc1cccc(N2CCN(C(=S)c3ccc4c(c3)OCO4)CC2)c1
inactive: NCI-H23 lung 31.3% | NCI-H226 lung 57.2% | NCI-H322M lung 33.2% | HOP-62 NSCLC 28.9% | HOP-92 NSCLC 74.4% | A549/ATCC NSCLC 31.7% | 786-0 renal 30.2%
active: NCI-H460 lung 8.2% | NCI-H522 lung -25.2% | COLO 205 colon -36%

O=[N+]([O-])/C(=C\c1ccco1)c1ccccc1Cl
inactive: NCI-H23 lung 92.3% | NCI-H226 lung 90.3% | NCI-H322M lung 80.2% | HOP-62 NSCLC 76.2% | NCI-H460 lung 68.1% | HOP-92 NSCLC 33.2% | NCI-H522 lung 23.2% | A549/ATCC NSCLC 62.3% | COLO 205 colon 82.8%
active: 786-0 renal 9.35%

COc1cc(-c2nc(SCCC(C)C)nc(N3CCOCC3)c2C#N)cc(OC)c1OC
inactive: NCI-H23 lung 74.2% | NCI-H226 lung 106% | NCI-H322M lung 91.2% | HOP-62 NSCLC 28.6% | NCI-H460 lung 12.2% | HOP-92 NSCLC 81.9% | NCI-H522 lung 65.8% | A549/ATCC NSCLC 22.4% | 786-0 renal 66% | COLO 205 colon 63.8%

COc1cc2cc(NCc3ccc(OC(F)F)cc3)nc(C)c2cc1OC
inactive: NCI-H23 lung 45.1% | NCI-H226 lung 75.5% | NCI-H322M lung 53.4% | HOP-62 NSCLC 58.7% | NCI-H460 lung 57.2% | HOP-92 NSCLC 63% | NCI-H522 lung 45.3% | A549/ATCC NSCLC 72.1% | 786-0 renal 61.8% | COLO 205 colon 65.7%

O=C1CC2C=CCN2C=C1NC(=O)C1CCCCC1 (stereo not given)
inactive: NCI-H23 lung 97.4% | NCI-H226 lung 104% | NCI-H322M lung 100% | HOP-62 NSCLC 102% | NCI-H460 lung 112% | HOP-92 NSCLC 115% | NCI-H522 lung 89.7% | A549/ATCC NSCLC 97.5% | 786-0 renal 99.5% | COLO 205 colon 105%

CCOC(=O)c1c(C)nc2c(c1N)CC(=O)N2Cc1cc(OC)c(OC)c(OC)c1
inactive: NCI-H23 lung 39.7% | NCI-H226 lung 70.5% | NCI-H322M lung 81.3% | HOP-62 NSCLC 32.5% | NCI-H460 lung 17.6% | HOP-92 NSCLC 62.6% | NCI-H522 lung 33.2% | A549/ATCC NSCLC 40.7% | 786-0 renal 66.2% | COLO 205 colon 20.4%

CC(C(=O)O)n1c(O)c(C=Nc2cccnc2)sc1=S (stereo not given)
inactive: NCI-H23 lung 99.1% | NCI-H226 lung 85.3% | NCI-H322M lung 93.1% | HOP-62 NSCLC 89.5% | NCI-H460 lung 100% | HOP-92 NSCLC 86% | NCI-H522 lung 89.2% | A549/ATCC NSCLC 92.4% | 786-0 renal 95.5% | COLO 205 colon 107%

CN(C)Cc1ccc(C(=O)Nc2ccc3ncnc(Nc4ccc(Oc5cccc(F)c5)c(Cl)c4)c3c2)cc1
inactive: NCI-H23 lung 49.5% | NCI-H226 lung 80.2% | HOP-62 NSCLC 45.1% | HOP-92 NSCLC 36.2%
active: NCI-H322M lung 4.65% | NCI-H460 lung -74.3% | NCI-H522 lung -29.6% | A549/ATCC NSCLC 8.26% | 786-0 renal -84.9% | COLO 205 colon -53.3%
